Growth data for 14 compounds are collected here from PubChem BioAssay (NCI).

This is part of a sample that, as a whole, favours compounds with a hit. Of some 83,000 tested, about 20% had one in any assay.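 Method: cells in 96-well plates; compound added at one concentration; 48 h incubation; percent growth measured; values under 10 scored active.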 Unmarked numbers belong to inactive results. The source made the active and inactive calls.

Common to all, as to test: NCI-60 one-dose screen, 48 h (100 = growth as untreated, 0 = no growth, -100 = all killed)
What all share (conditions): 10 µM

Assay [1] deals with DU-145 prostate.
The test system of assay [2] is K-562 leukemia.
The test system of assay [3] is MALME-3M melanoma.
For assay [4], the system named is MDA-MB-231 breast.
The test system of assay [5] is RXF 393 renal.
The test system of assay [6] is SF-268 CNS.
Assay [7] has as its system SF-295 CNS.
Assay [8] concerns SF-539 CNS.
For assay [9], the system named is UACC-257 melanoma.
For assay [10], the system named is M14 melanoma.

In the case of `CN(C)Cc1cc(C(C)(C)CC(C)(C)C)ccc1O`, the growth in assay [1] is 126%; in assay [2] it was 108%; in [3], 100%; in assay [4] it was 96.9%; in [5] it was 138%; in assay [6], 106%. In addition, the growth in [7] was 95.6%; in [8], 90.8%; in [9], 112%; in assay [10], 98%.

Take `N#CCc1ccc([N+](=O)[O-])cc1`: the growth in assay [1] is 113%; in assay [2] it was 114%; in assay [3], 148%; in [4], 100%; in assay [5] it was 113%; in [6], 106%. In addition, the growth in assay [7] was 95.3%; in assay [8], 101%; in assay [9] it was 74%; in [10] it was 101%.

As to `CCC(=O)Oc1ccc(OC)cc1`, the growth in assay [1] is 98.3%; in assay [2], 107%; in assay [3], 89.1%; in [4], 103%; in assay [5], 116%; in assay [6], 102%. The growth in assay [7] is 118%; in assay [8], 101%; in assay [9], 108%; in assay [10], 104%.

Regarding `CCN(CC)c1ccc2nc3ccc(=[N+](CC)CC)cc-3oc2c1`, the growth was 37.6% in [1]; 21% in assay [2]; -48.6% (active) in assay [3]; -12.1% (active) in [4]; 53.1% in [5]; 13.9% in assay [6]. Moreover, the growth is 1.09% (active) in [7], 21.2% in assay [8], -55.8% (active) in assay [9] and -34.1% (active) in assay [10].

Take `Cc1nc2c(ccc3ccccc32)s1`: the growth is 123% in assay [1]; 115% in [2]; 110% in assay [3]; 107% in assay [4]; 116% in assay [5]; 116% in [6]. Further, the growth in [7] is 104%; in assay [8] it was 100%; in assay [9] it was 101%; in [10], 98.5%.

Take `NCCC(=O)c1ccc(Cl)cc1`: the growth in assay [1] is 108%; in assay [2], 98.1%; in [3], 109%; in assay [4] it was 110%; in [5], 114%; in assay [6], 100%. Further, the growth in [7] was 105%; in [8], 104%; in assay [9], 101%; in [10] it was 102%.

In the case of `O=[N+]([O-])c1ccc(-c2ncc(-c3ccc(Br)cc3)o2)cc1`, the growth in assay [1] was 112%; in assay [2], 97.3%; in assay [3] it was 125%; in assay [4] it was 119%; in [5], 106%; in assay [6], 107%. Further, the growth in assay [7] was 98.3%; in assay [8] it was 101%; in assay [9], 74.1%; in assay [10], 109%.

With `Cc1c(O)cccc1O`, the growth in assay [1] is 124%; in [2], 88.2%; in assay [3], 156%; in [4], 96.5%; in assay [5], 77.7%; in [6], 112%. For the same compound, the growth in assay [7] is 98.2%; in assay [8] it was 103%; in assay [9], 108%; in assay [10], 105%.

Turning to `CCC/C=C(\C)C(C)(C#N)C(=O)OCC` (stereo not given), the growth was 124% in assay [1]; 100% in assay [2]; 107% in assay [3]; 122% in assay [4]; 105% in assay [5]; 118% in [6]. Moreover, the growth in assay [7] was 112%; in [8], 102%; in assay [9], 86.2%; in assay [10], 116%.

As to `CC(=O)c1cc2c(cc1F)C(C)(C)CCC2(C)C`, the growth in [1] was 108%; in assay [2], 96.2%; in assay [3], 123%; in assay [4], 103%; in [5], 113%; in assay [6], 95.4%. The growth in assay [7] is 120%; in assay [8], 96.2%; in assay [9], 96.3%; in assay [10] it was 98.9%.

Take `COc1cccc(Sc2ccc([N+](=O)[O-])c3no[n+]([O-])c23)c1`: the growth is 67.3% in assay [1]; 8.93% (active) in assay [2]; 27.7% in assay [3]; 74.2% in assay [4]; -54% (active) in assay [5]; 62.6% in [6]. Besides, the growth is 95.9% in assay [7], 95.4% in assay [8], 96.7% in assay [9] and 72.1% in [10].

As to `COC(=O)Nc1nc2ccc(C(=O)c3ccc(F)cc3)cc2[nH]1`, the growth in assay [1] is -31% (active); in assay [2] it was -37% (active); in assay [3], 57.5%; in assay [4], 26.5%; in assay [5] it was -41.2% (active); in [6], 22.6%. Also, the growth in assay [7] is -3.22% (active); in assay [8] it was -21.8% (active); in [9], -2.09% (active); in assay [10] it was 15.6%.

For the compound `COc1ccc(NC(=O)CCl)cc1`, the growth in assay [1] is 94.6%; in assay [2], 93.4%; in assay [3], 88.6%; in [4] it was 81.6%; in assay [5] it was 69.7%; in assay [6] it was 73.3%. Moreover, the growth in [7] was 101%; in assay [8] it was 83.5%; in assay [9] it was 60.4%; in [10], 75.1%.

Regarding `CCOc1ccc(/C=C/C(=O)c2ccccc2)cc1`, the growth in assay [1] is 95.1%; in assay [2], 71.5%; in assay [3], 108%; in assay [4] it was 114%; in assay [5], 53.4%; in assay [6] it was 85.6%. Besides, the growth in assay [7] was 111%; in assay [8] it was 105%; in assay [9] it was 97.7%; in assay [10], 99.7%.
